Most compounds without a hit are left out; they make up all but 3.5% or so of the library.
GPR151 activ: activators of human GPR151. PathHunter beta-arrestin GPR151 cells, luminescence. activation, % at 11.2 µM. actives 1% (n = 650,000). AID 1508602; in the data active = activation above about 4.9%
Target sequence (Q8TDV0 whole entry, looked up): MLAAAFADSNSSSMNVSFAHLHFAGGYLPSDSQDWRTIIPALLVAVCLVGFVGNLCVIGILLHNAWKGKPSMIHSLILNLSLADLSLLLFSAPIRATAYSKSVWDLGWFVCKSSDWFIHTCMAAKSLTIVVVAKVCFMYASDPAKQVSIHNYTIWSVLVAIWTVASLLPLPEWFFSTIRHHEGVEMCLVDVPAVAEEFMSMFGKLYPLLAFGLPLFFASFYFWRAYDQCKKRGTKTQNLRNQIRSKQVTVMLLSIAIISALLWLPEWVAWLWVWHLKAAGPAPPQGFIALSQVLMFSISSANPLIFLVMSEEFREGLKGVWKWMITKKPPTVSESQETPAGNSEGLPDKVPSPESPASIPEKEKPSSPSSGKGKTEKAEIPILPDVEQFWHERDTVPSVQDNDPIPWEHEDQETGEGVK
FBW7 activator: activators of human E3 ligase FBW7 | Q969H0 | normalized activity (activation), % at 26.1 µM | AID 1259310 | actives 0.13% (n = 650,000) | AlphaScreen FBW7–phospho-cyclin E peptide binding, activator screen; in the data active = normalized activity above about 1.9%;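 note: purified mutant Fbw7 with reduced substrate affinity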
TEAD-YAP inh: TEAD-YAP interaction inhibition | HEK-TIYL cells, TEAD-Gal4/YAP UAS-luciferase luminescence | inhibition, % at 9.12 µM | actives 1.4% (n = 640,000) | AID 1259422; in the data active = inhibition above about 32%
MITF primary: blocks human microphthalmia-associated transcription factor; actives 0.91% (n = 650,000); O75030; AlphaScreen MITF homodimerization, bead proximity signal; inhibition, % at 2.6 µM; AID 1259374; in the data active = inhibition above about 50%
MITF inh conf: human MITF inhibition, confirmation. shares compounds with MITF primary. AlphaScreen MITF homodimerization, biotin/His-MITF beads. inhibition, % at 2.6 µM. actives 16% (n = 4,700). AID 1259372;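 active = inhibition above a cutoff derived from the DMSO control wells, cut at about 28% in these data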;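 note: inhibitors lower the bead chemiluminescence by keeping MITF from dimerizing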
AlphaScreen DR: AlphaScreen optical interference, dose response counter-screen | shares compounds with MITF primary | AlphaScreen optical interference counterscreen, cell-free | IC50, µM | actives 6% (n = 480) | AID 1259373; call rule not given here
AS interf ctr: counter-screen: compounds optically interfering with AlphaScreen. shares compounds with MITF primary. LysRS AlphaScreen counterscreen, signal interference, triplicate. inhibition, % at 2.6 µM. actives 7.6% (n = 4,700). AID 1259376;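 active = inhibition above a cutoff derived from the DMSO control wells, cut at about 30% in these data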
Numbers stand for hits; . = inactive; / = not tested or not shown.

SMILES | GPR151 activ | FBW7 activator | TEAD-YAP inh | MITF primary | MITF inh conf | AS interf ctr | others
CCOc1ccccc1CN1CCC2(CCC(CNC(=O)C3CCOCC3)O2)CC1 (stereo not given) | . | . | . | . | / | /
CC(=O)Nc1ccc(NC(=O)c2cc(NCCN3CCOCC3)nc3ccccc23)cc1 | . | . | . | . | / | /
O=C1NC(=O)/C(=C\c2ccc(O)cc2O)S1 | . | . | . | 83 | 81 | . | AlphaScreen DR=.
C=CCn1c(COC)nc2ccccc21 | . | . | . | . | / | /
Cc1ccccc1CN1CCC(N2CCC(C(=O)N3CCCC3)CC2)CC1 | . | . | . | . | / | /
CCOc1cc(CN2CCN(S(=O)(=O)c3ccccc3[N+](=O)[O-])CC2)ccc1OC | . | . | . | 66 | . | .
Cc1cc(N(CC(=O)Nc2ccc(Cl)cc2C)S(C)(=O)=O)ccc1Br | . | . | . | . | / | /
CCC(C)c1ccccc1OCCCCN1CCOCC1 (stereo not given) | . | . | . | 51 | . | .
COc1ccc(CN2CCN(Cc3c[nH]c4ccccc34)CC2)cc1 | . | . | . | 64 | . | .
CCNc1nc(NCCOc2ccccc2)c2ncn(C3CCCCC3)c2n1 | . | . | . | 54 | . | .
CCOC(=O)c1cc2c(c(CSc3nc4ccccc4c(=O)n3CCc3ccccc3)c1)OCOC2 | . | . | . | 68.8 | . | .
CCc1nnc2sc(-c3ccc(NC(=O)C(C)(C)C)cc3)nn12 | . | . | . | 54 | . | .
O=C(O)c1cccc(NC(=S)N/N=C/c2ccccn2)c1 | . | . | 34 | 95 | . | .
CCCOc1ccccc1/C=C1/C(=O)NN(c2ccc(Cl)cc2)C1=O | . | . | . | . | / | /
COc1ccc(OC)c(CN2CCN(C(=O)C(c3ccccc3)c3ccccc3)CC2)c1 | . | . | . | 52 | . | .
Cc1c(OCC(=O)O)ccc2c3c(c(=O)oc12)CCC3 | . | . | . | . | / | /
C=CCNCCCCOc1ccc(C)cc1[N+](=O)[O-] | . | . | . | 75 | . | .
COc1ccc(CNc2nc(Nc3ccc(N4CCOCC4)cc3)nc3cc(OC)c(OC)cc23)cc1 | . | . | . | . | / | /
COc1ccc2c(=O)cc(C(Cl)(Cl)Cl)oc2c1 | . | . | . | . | / | /
C=C(C)CSC1=C(C#N)C(c2ccc(OCC)cc2)[C@H](C(=O)OC)C(=O)N1 (stereo not given in full) | . | . | . | . | / | /
COc1ccc2nc(NCCNC(=O)c3cc(OC)c(OC)c(OC)c3)c(C#N)cc2c1 | . | . | . | . | / | /
COc1ccccc1CNC(=O)c1sc2ncnc(N3CCN(c4ccccn4)CC3)c2c1C | . | . | . | . | / | /
COc1cccc(CN2CCN(C(=O)c3ccco3)CC2)c1 | . | . | . | 54.9 | . | .
Cc1ccc(NC(=O)CC2NCCNC2=O)cc1C (stereo not given) | . | . | . | 72 | . | .
COc1cc(C(=O)NC2CCCC2)cc(OC)c1OC | . | . | . | . | / | /
SMILES | GPR151 activ | FBW7 activator | TEAD-YAP inh | MITF primary | MITF inh conf | AS interf ctr | others
Cc1ncn(-c2ccc(Nc3ncc4cccc(-c5ccccc5)c4n3)cc2)n1 | . | . | . | . | / | /
Cc1ccc2nc(/N=C/c3cc([N+](=O)[O-])cc([N+](=O)[O-])c3O)sc2c1 | . | . | . | 51.2 | . | .
COCCN1COc2c(cc(Cl)c3cccnc23)C1 | . | . | . | 66 | 48 | 92
CCOC(=O)c1ccc(S(=O)(=O)NCCN2CCOCC2)cc1 | . | . | . | 54 | . | .
COc1ccc(CN2CCN(Cc3c[nH]c4ccccc34)CC2)c(OC)c1 | . | . | . | 58 | . | .
O=C(NCCCN1CCCC1=O)c1cccn2c(=O)c3ccc(Cl)cc3nc12 | . | . | . | . | / | /
CCOC(=O)C1=[N+]([O-])OC(C(=O)OCC)C1CC(C)=O (stereo not given) | . | . | . | . | / | /
CC(C)(C)n1nc2c(c1NC(=O)c1cc(Cl)ccc1Cl)CSC2 | . | . | . | . | / | /
CCOc1ccc(/C=C(/C#N)c2nc(-c3ccc(Br)cc3)cs2)c(OCC)c1 | . | . | . | . | / | /
CN(C)c1cc(NC(=O)CNC(C)(C)C)c(O)c2c1C[C@H]1C[C@H]3[C@@H](N(C)C)C(=O)C(C(N)=O)=C(O)[C@@]3(O)C(=O)C1=C2O | . | . | . | 78.2 | 59.7 | . | AlphaScreen DR=.
c1ccc(CN2CCC(Nc3cc(-c4cccs4)ncn3)CC2)cc1 | . | . | . | . | / | /
CCCCCN(CCCCC)CC(=O)Nc1cc(C)nc2ccccc12 | . | . | . | 73.7 | . | .

Compound activity from PubChem BioAssay.
